Measured values: PubChem BioAssay (NCI)
About 79,000 compounds went through this panel and 15% of them were active in at least one assay; those are over-represented in the sample as a whole. A number with no mark means an inactive call. Rule as the data show it: active = growth inhibition above about 70%; inactive = the rest.

Assay: NCI Yeast Anticancer Drug Screen. Data for the cln2 rad14 strain (AID 165);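 also: 0% = growth equal to vehicle treated cultures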
Details: S. cerevisiae cln2 rad14 strain, at 50.0 µM, stronger effect = higher value
Procedure, shortened: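 Yeast carrying cln2 and rad14 alterations (cell cycle control and DNA damage repair) were exposed to compounds. Growth inhibition was measured against vehicle-treated controls.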

SMILES	growth inhibition
CN(C)c1c([O-])c(=[N+](C)C)c1=O	-10.6%
C[N+](C)(C)CCc1ccc2ccccc2c1	0.1%
CCOP(=O)(OCC)c1c(C(=O)OC)cc(=O)[nH]c1-c1ccc(C)cc1	25.2%
CCOC(=O)CCC(C#N)C(=O)OCC (stereo not drawn)	-10.2%
CC(C)(C)C(=O)C(C(=O)c1ccccc1)C(=O)C(C)(C)C	6.85%
FC(F)(F)c1cccc(C=NC23CC4CC(CC(C4)C2)C3)c1	10.4%
CCCCCCCCCCCCCCCCCCN=C(N)N	22.4%
COc1ccc(/C(N=Nc2ccccc2)=N/N=C(N)N)cc1	-2.6%
COc1ccc(/C(=N\N=C(N)N)C(c2ccc(OC)cc2)C2OC(=O)c3ccccc32)cc1 (stereo not drawn)	-64.8%
COc1ccc(NC(=O)CSc2nc(C)nc3c2sc(=S)n3-c2ccccc2)cc1	2.65%
[O-]c1c[n+](-c2ccc3c(c2)OCO3)no1	-16.4%
CCOC(=O)C1=C(N)n2c(s/c(=C/c3ccc(N(C)C)cc3)c2=O)=C(C(=O)OCC)C1c1ccc(N(C)C)cc1 (stereo not drawn)	-7.2%
COc1ccc(/C(Cl)=C(\C=O)c2cc(OC)c(OC)c(OC)c2)cc1OC	13.8%
COC(=O)C[C@](O)(CCCC(C)(C)O)C(=O)O[C@@H]1C(OC)=C[C@]23CCCN2CCc2cc4c(cc2[C@H]13)OCO4	41%
c1ccc(-c2c(-c3cccs3)[nH]c(-c3cccs3)c2-c2ccccn2)nc1	-29.4%
CCOC(=O)/C(=C\c1cc(OC)ccc1OC)P(=O)(OCC)OCC	21.9%
CCCCCCCCCCCCN(CC(O)C(O)C(OC1OC(CO)C(O)C(O)C1O)C(O)CO)C(=O)CCCCCCCCCCC (stereo not drawn)	0.4%
O=C1OC(CC(=O)c2ccc(Cl)c(Cl)c2)C(Cl)=C1Cl (stereo not drawn)	29.9%
COc1ccc(C(=O)c2ccccc2)c(N)c1	-18.9%
COc1cc(CC2C(=O)OCC2C2(c3ccc4c(c3)OCO4)SCCCS2)cc(OC)c1OC (stereo not drawn)	27.5%
O=C(O)/C=C\C(=O)Nc1ccc(N=Nc2ccccc2)cc1	-3.65%
CN(C)/C=C/C(=O)c1ccccc1	-16.4%
O=C(O)c1nc2ccccc2c(=O)[nH]1	-43.1%
